From PubChem BioAssay AID1159580 (chemical genetic matrix, 2015)
“And” between values parts separate entries of the source, which are not always exact repeats. Equal entries are not always repeated. The whole screen tested about 5,500 compounds, of which about 2,000 (36%) were called active. About 18% were inconclusive and are not listed. Cut-off read from the data, not from the text of the source: active = normalized growth mostly below about 0.91 (no sharp cut-off); inconclusive = no clear call, values can overlap the other calls; inactive = mostly above about 0.92. The list shows a part of the results.

Assay: chemical genetic growth profiling, strain panel (AID 1159580);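 note: tested at 20 µM; growth read once vehicle control cultures reached saturation at 30 °C; 1 = growth at the plate median or of vehicle wells; lower values mean less growth of the strain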
Details: S. cerevisiae deletion strains, growth OD

Measured: normalized growth

CCN(CC)CCNC(=O)c1cc(Cl)c(N)cc1OC
inactive: locus YAL013W, strain DEP1, hits give low values 1.01 | locus YAL021C, strain ccr4, hits give low values 0.992 | locus YAL026C, strain drs2, hits give low values 0.998 | locus YAL030W, strain snc1, hits give low values 0.974 | locus YAL040C, strain CLN3, hits give low values 0.981 | locus YBL061C, strain skt5, hits give low values 0.976 | locus YBR009C, strain hhf1, hits give low values 0.987 | locus YBR021W, strain FUR4, hits give low values 1.02 | locus YBR023C, strain chs3, hits give low values 0.984 | locus YBR171W, strain sec66, hits give low values 0.979 | locus YBR229C, strain ROT2, hits give low values 1.01 | locus YBR231C, strain swc5, hits give low values 0.996 | locus YBR279W, strain paf1, hits give low values 0.992 | locus YCL011C, strain gbp2, hits give low values 0.94 | locus YCL016C, strain dcc1, hits give low values 0.948 | locus YCL029C, strain bik1, hits give low values 0.993 | locus YCL061C, strain MRC1 (second series), hits give low values 1.01 | locus YCL061C, strain MRC1, hits give low values 0.988 | locus YCL069W, strain vba3, hits give low values 0.985 | locus YCR088W, strain abp1, hits give low values 0.991 | locus YDL005C, strain med2, hits give low values 0.986 | locus YDL035C, strain GPR1, hits give low values 1.01 | locus YDL040C, strain nat1, hits give low values 0.988 | locus YDL074C, strain BRE1, hits give low values 1.02 | locus YDL101C, strain DUN1, hits give low values 1 | locus YDL134C, strain PPH21, hits give low values 1.01 | locus YDL185W, strain tfp1, hits give low values 0.996 | locus YDL192W, strain arf1, hits give low values 1.01 | locus YDR001C, strain nth1, hits give low values 0.968 | locus YDR069C, strain doa4, hits give low values 0.962 | locus YDR101C, strain arx1, hits give low values 0.985 | locus YDR137W, strain rgp1, hits give low values 0.967 | locus YDR150W, strain NUM1, hits give low values 1.02 and 1.01 | locus YDR159W, strain sac3, hits give low values 1.01 | locus YDR162C, strain NBP2, hits give low values 1.01 | locus YDR195W, strain ref2 0.974 | locus YDR297W, strain sur2, hits give low values 0.984 | locus YDR318W, strain mcm21, hits give low values 0.996 | locus YDR334W, strain swr1, hits give low values 0.93 | locus YDR335W, strain msn5, hits give low values 0.976 | locus YDR363W, strain ESC2, hits give low values 1.02 | locus YDR388W, hits give low values 0.995 | locus YDR392W, strain spt3, hits give low values 0.975 | locus YDR502C, strain sam2, hits give low values 0.988 | locus YEL003W, strain gim4, hits give low values 0.994 | locus YEL037C, strain rad23, hits give low values 0.976 | locus YEL061C, strain CIN8 (second series), hits give low values 0.978 | locus YEL061C, strain CIN8, hits give low values 1.01 | locus YER002W, strain NOP16, hits give low values 0.994 | locus YER015W, strain faa2, hits give low values 0.979 | locus YER016W, strain bim1, hits give low values 0.994 | locus YER110C, hits give low values 0.994 | locus YER111C, strain swi4, hits give low values 0.988 | locus YER155C, strain BEM2 (second series), hits give low values 1.03 | locus YER155C, strain BEM2, hits give low values 0.999 | locus YER167W, strain BCK2, hits give low values 1.01 | locus YFR010W, strain ubp6, hits give low values 0.969 | locus YGL078C, strain dbp3, hits give low values 0.997 | locus YGL086W, strain mad1, hits give low values 0.993 | locus YGL167C, strain pmr1, hits give low values 0.972 | locus YGL173C, strain kem1, hits give low values 0.98 | locus YGL227W, strain vid30, hits give low values 0.977 | locus YGL240W, strain doc1, hits give low values 1.01 | locus YGL248W, strain PDE1, hits give low values 1.01 | locus YGL253W, strain hxk2, hits give low values 0.981 | locus YGR078C, strain PAC10, hits give low values 1.02 | locus YGR135W, strain pre9, hits give low values 0.998 | locus YGR229C, strain SMI1, hits give low values 1.01 and 1.02 | locus YGR252W, strain gcn5, hits give low values 0.958 | locus YHR013C, strain ard1, hits give low values 0.955 | locus YHR027C, strain rpn1, hits give low values 0.963 | locus YHR030C, strain SLT2, hits give low values 1.01 and 1.07 | locus YHR079C, strain IRE1 (second series), hits give low values 0.994 | locus YHR079C, strain IRE1, hits give low values 1.07 | locus YHR094C, strain hxt1, hits give low values 0.992 | locus YHR129C, strain ARP1, hits give low values 1 | locus YHR142W, strain chs7, hits give low values 0.939 | locus YHR200W, strain rpn10, hits give low values 0.994 | locus YIL066C, strain RNR3, hits give low values 1.02 | locus YIL073C, strain SPO22, hits give low values 1.02 | locus YIL125W, strain kgd1, hits give low values 0.993 | locus YIR030C, strain dcg1, hits give low values 1 | locus YJL092W, strain hpr5, hits give low values 0.978 | locus YJL095W, strain BCK1 (second series), hits give low values 0.978 | locus YJL095W, strain BCK1, hits give low values 1 and 1.04 | locus YJL115W, strain asf1, hits give low values 0.953 | locus YJL129C, strain trk1, hits give low values 0.997 | locus YJL134W, strain LCB3, hits give low values 1.01 | locus YJL154C, strain vps35, hits give low values 0.971 | locus YJL164C, strain tpk1, hits give low values 1.01 | locus YJL166W, strain qcr8, hits give low values 0.956 | locus YJL168C, strain set2, hits give low values 0.992 | locus YJL187C, strain SWE1 (second series), hits give low values 1.02 | locus YJL187C, strain SWE1, hits give low values 0.989 | locus YJR043C, strain POL32, hits give low values 0.996 | locus YJR066W, strain TOR1, hits give low values 1
